The campaign covered roughly 2,100 compounds. About 1,400 (67%) were called active. The rule behind the calls is not given here. The set was probably picked from earlier hits. The list shows a part of the results. Potency and affinity values are given separately.
Experiment: non-covalent RecA intein splicing inhibitors, dose response, biochemical, cell-free, fluorescence, secondary screen (AID 449750);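 note: 0% = neutral control wells and -100% = positive control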
Conditions: series mostly up to 38 µM; activity change, negative = inhibition: at the top concentration

Structure (SMILES)	activity change, negative = inhibition
COCCn1c(N)c(C(=O)NCc2cccs2)c2nc3ccccc3nc21	236% (inactive)
CC1=NN(Cc2ccccc2)C(=O)/C1=C\c1ccc(N(C)C)cc1	160% (inactive)
Cc1ccccc1NC1=C/C(=N\S(=O)(=O)c2cccs2)c2ccccc2C1=O	267% (inactive)
Oc1ccc(N=Cc2ccc(-c3cccs3)s2)cc1	254% (inactive)
